Experimental data published in PubChem BioAssay (NCATS).
Inconclusive results are not listed. The source made the active and inactive calls. Unless noted, calls come from the whole dose curve; as a rule, active = well fitted curve in the direction sought with a large enough effect; inconclusive = small, poorly fitted or top-dose-only effect, or another doubt; inactive = no such curve, though single readings can be large; an effect the other way counts as inactive or inconclusive.

How the values were obtained:
[1] = target: Lysosomal acid glucosylceramidase (Homo sapiens) (UniProt P04062); experiment: Glucocerebrosidase-p2 (AID 348; in the data active = potency below about 10 µM; note: potency is the fitted concentration of half-maximal effect); conditions: purified GBA, blue fluorogenic substrate, 40 min
Lysosomal acid glucosylceramidase (Homo sapiens), sequence (P04062 whole entry, looked up): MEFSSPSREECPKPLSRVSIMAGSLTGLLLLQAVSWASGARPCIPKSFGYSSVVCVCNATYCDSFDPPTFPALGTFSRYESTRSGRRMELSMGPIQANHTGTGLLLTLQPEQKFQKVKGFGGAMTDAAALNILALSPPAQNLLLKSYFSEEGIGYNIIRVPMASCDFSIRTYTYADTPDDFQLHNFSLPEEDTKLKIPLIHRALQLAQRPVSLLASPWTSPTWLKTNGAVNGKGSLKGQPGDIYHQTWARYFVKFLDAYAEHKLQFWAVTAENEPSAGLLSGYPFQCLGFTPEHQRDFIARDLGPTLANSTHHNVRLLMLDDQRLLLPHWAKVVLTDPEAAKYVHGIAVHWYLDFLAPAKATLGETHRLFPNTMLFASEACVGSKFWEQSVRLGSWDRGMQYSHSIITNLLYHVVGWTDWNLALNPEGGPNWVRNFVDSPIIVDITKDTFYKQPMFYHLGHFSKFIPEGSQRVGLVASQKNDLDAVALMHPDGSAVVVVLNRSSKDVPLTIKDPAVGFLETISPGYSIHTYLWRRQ
In short: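 Normal human glucocerebrosidase (0.2 nM) with blue fluorogenic substrate (80 uM final) in citrate/phosphate pH 5.9 with 10mM sodium taurocholate, 0.01% tween-20; 40 min RT, NaOH/glycine stop; fluorescence Ex 365/Em 440; AC50 from a titration from 0.6 nM upwards.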

[2] = AP1 Signaling Pathway (AID 357; active = well fitted curve in either direction with a large enough effect, not every such curve was filed as active;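 note: ME-180 reporter cells stimulated with EGF at its EC50 level; % is set by controls: 0 for no effect and ±100 for the full control effect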); conditions: ME-180 AP-1-bla reporter, EGF-induced, beta-lactamase ratio, 5 h; at 7.69 µM (top of the series) unless noted
In short: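 Titration-series screen for positive or negative modulators of EC50 EGF-induced signaling in ME-180 cells carrying an AP-1-driven beta-lactamase reporter. After 5 hours at 37 degrees Celsius, CCF4 460nm/530nm emission ratio gave %Activity; AC50 values derived.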

[3] = target: Cytochrome P450 1A2 (Homo sapiens) (UniProt P05177); experiment: p450-cyp1a2 (AID 410; calls by dose curve; note: potency is the fitted concentration of half-maximal effect); conditions: recombinant CYP1A2, luciferin-ME demethylation, luminescence; series mostly up to 57 µM
Cytochrome P450 1A2 (Homo sapiens), sequence (P05177 whole entry, looked up): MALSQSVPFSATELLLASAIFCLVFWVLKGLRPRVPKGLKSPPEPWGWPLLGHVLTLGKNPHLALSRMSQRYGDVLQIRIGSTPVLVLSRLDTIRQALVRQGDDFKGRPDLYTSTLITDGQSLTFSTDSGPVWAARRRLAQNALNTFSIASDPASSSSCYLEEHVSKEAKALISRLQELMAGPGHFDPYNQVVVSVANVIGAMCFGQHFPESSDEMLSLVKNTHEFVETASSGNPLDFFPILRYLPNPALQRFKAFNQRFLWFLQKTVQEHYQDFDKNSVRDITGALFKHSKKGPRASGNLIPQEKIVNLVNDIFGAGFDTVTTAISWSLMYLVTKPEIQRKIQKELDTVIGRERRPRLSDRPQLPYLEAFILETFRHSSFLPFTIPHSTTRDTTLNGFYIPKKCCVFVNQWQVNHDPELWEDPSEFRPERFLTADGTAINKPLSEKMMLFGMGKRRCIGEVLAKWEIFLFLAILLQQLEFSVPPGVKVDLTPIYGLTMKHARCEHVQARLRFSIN
In short: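 20nM CYP1A2, 100uM Luciferin-ME (=Km), 100mM KPO4; cpd 10 min RT; +NADPH regen, 60 min RT; stop/detect 20 min; luminescence. Normalized to furafylline 57 uM = full inhibition.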

[4] = NFAT Signaling Pathway (AID 444; active = well fitted curve in either direction with a large enough effect, not every such curve was filed as active;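 note: carbachol stimulus at about its EC50 of 1 µM final; % is set by controls: 0 for no effect and ±100 for the full control effect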); conditions: Jurkat NFAT-bla M1, carbachol, beta-lactamase ratio, 5 h; at 7.69 µM (top of the series) unless noted
In short: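 Jurkat cells carrying an NFAT-driven β-lactamase reporter and co-transfected muscarinic M1 receptor were treated with compound plus carbachol (1 uM final, an EC50 level) for 5 h at 37 °C. CCF4 loading followed for 1 h at RT; 460/530 nm ratio gave %activity.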

[5] = Stat Signaling Pathway (AID 446; active = well fitted curve in either direction with a large enough effect, not every such curve was filed as active;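 note: ME-180 cervical cancer cells given 40 pM IL-6 alongside compound; SIE-controlled beta-lactamase reporter measured as 460/530 nm FRET emission ratio; % is set by controls: 0 for no effect and ±100 for the full control effect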); conditions: ME-180 (cervical carcinoma) SIE beta-lactamase reporter, IL-6 stimulated, 5 h; at 7.69 µM (top of the series) unless noted
In short: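 Compound effects on IL-6-induced STAT reporter activity were measured in ME-180 cells. After overnight culture, cells were co-treated with 40 pM IL-6 for 5 hrs before beta-lactamase substrate loading at room temperature.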

[6] = target: Glucocorticoid receptor (Homo sapiens) (UniProt P04150); experiment: GR-GFP Redistribution (AID 450;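 active = compounds whose dose series gives a full or clear partial fitted curve of increased nuclear translocation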; note: potency is the fitted concentration of half-maximal effect); conditions: U2OS GR-GFP nuclear translocation, laser cytometry, 2 h
Glucocorticoid receptor (Homo sapiens), sequence (P04150 whole entry, looked up, the tested form may be a part): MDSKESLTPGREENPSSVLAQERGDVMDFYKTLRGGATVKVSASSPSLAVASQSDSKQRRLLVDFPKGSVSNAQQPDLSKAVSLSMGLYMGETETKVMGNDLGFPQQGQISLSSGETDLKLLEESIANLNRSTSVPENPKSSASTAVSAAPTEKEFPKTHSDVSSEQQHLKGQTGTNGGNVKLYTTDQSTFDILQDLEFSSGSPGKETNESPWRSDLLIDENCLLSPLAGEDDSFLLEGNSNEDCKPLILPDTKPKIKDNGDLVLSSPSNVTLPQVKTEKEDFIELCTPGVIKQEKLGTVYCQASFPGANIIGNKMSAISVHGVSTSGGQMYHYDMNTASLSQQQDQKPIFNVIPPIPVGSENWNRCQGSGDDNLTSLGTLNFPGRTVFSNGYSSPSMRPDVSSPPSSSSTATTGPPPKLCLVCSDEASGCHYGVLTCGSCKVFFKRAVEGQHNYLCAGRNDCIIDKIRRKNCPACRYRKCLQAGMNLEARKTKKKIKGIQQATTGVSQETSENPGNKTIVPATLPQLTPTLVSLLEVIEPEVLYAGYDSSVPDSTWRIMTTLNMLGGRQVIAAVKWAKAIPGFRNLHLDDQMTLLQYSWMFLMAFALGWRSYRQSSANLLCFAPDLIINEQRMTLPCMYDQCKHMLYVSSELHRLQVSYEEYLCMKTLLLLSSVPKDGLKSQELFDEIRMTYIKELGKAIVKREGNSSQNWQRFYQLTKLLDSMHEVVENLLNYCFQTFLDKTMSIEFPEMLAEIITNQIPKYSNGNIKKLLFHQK

[7] = target: Glucocorticoid receptor (Homo sapiens) (UniProt P04150); experiment: GR-EFC Redistribution (AID 451; calls by dose curve; note: potency is the fitted concentration of half-maximal effect); conditions: CHO-K1 GR-EFC translocation, beta-gal luminescence, 2 h
In short: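 CHO-K1 cells stably expressing nuclear-localized β-gal enzyme acceptor and GR fused C-terminally to the enzyme donor fragment; ligand-driven nuclear translocation restores β-gal by complementation. Compounds titrated up to 46 uM final, 2 h at 37 °C; luminescence read.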

[8] = target: Mitogen-activated protein kinase 10 (Mus musculus) (UniProt Q61831); experiment: JNK3 AlphaScreen Assay (AID 530; active = well fitted curve in either direction with a large enough effect, not every such curve was filed as active;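 note: kinase came from lysate of stimulated human HepG2 cells; signal reports phosphorylation of biotinylated GST-cJun 1-79 at Ser73 with 10 µM ATP; % is set by controls: 0 for no effect and ±100 for the full control effect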); conditions: JNK3 lysate, c-Jun phosphorylation; series mostly up to 57.1 µM
In short: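 Biotinylated GST-cJun(1-79) served as substrate for JNK3 in HepG2 lysates stimulated with IL-1beta and TNF-alpha. ATP was 10 uM final, pH 7.6. Ser73 phosphorylation was quantified by AlphaScreen (680 nm excitation).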

[9] = target: 3',5'-cyclic-AMP phosphodiesterase 4B (Homo sapiens) (UniProt Q07343); experiment: qHTS Assay for Inhibitors of PDE-IV (AID 607; active = well fitted activation curve with a large enough effect in the main read-out, with a control signal flat, not every such curve was filed as active; note: % of control where 0% means no effect); conditions: HEK293 ACTOne CNG channel cells, membrane potential fluorescence; series mostly up to 22.9 µM
3',5'-cyclic-AMP phosphodiesterase 4B (Homo sapiens), sequence (Q07343 whole entry, looked up): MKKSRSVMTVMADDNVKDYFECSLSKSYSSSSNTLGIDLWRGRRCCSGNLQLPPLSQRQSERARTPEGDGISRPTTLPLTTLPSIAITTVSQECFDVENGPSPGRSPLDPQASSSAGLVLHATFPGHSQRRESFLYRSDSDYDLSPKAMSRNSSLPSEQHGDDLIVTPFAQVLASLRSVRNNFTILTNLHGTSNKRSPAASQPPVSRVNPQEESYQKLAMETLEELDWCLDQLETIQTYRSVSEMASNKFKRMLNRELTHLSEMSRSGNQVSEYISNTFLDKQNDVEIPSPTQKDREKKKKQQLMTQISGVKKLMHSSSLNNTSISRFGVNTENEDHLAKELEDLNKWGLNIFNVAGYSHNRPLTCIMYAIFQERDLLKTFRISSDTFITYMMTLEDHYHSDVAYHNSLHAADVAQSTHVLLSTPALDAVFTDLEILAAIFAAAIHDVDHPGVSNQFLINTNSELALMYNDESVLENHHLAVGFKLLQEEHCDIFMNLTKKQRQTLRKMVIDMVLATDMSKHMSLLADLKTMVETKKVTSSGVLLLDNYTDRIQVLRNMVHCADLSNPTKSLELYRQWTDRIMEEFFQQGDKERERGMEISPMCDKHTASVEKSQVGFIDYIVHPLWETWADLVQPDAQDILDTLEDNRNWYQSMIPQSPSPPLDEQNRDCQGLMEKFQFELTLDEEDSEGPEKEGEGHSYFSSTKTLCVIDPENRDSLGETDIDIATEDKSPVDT
In short: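 ACTOne HEK293 cells carry a modified cAMP-gated CNG channel and express endogenous PDE4; plated 1000 cells/well, compounds up to 22.9 uM final. Membrane-potential dye fluorescence (ex 535/em 590) was read; parental cells received 10 uM forskolin + 100 uM RO 20-1724.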

[10] = target: Cytochrome P450 2C9 (Homo sapiens) (UniProt P11712); experiment: qHTS Assay for Inhibitors and Substrates of Cytochrome P450 2C9 (AID 883); conditions: recombinant CYP2C9, luciferin-H luminescence, 60 min; series mostly up to 57.1 µM; note: potency is the fitted concentration of half-maximal effect; nearly all actives have a fitted effect of over 60% in size
Cytochrome P450 2C9 (Homo sapiens), sequence (P11712 whole entry, looked up): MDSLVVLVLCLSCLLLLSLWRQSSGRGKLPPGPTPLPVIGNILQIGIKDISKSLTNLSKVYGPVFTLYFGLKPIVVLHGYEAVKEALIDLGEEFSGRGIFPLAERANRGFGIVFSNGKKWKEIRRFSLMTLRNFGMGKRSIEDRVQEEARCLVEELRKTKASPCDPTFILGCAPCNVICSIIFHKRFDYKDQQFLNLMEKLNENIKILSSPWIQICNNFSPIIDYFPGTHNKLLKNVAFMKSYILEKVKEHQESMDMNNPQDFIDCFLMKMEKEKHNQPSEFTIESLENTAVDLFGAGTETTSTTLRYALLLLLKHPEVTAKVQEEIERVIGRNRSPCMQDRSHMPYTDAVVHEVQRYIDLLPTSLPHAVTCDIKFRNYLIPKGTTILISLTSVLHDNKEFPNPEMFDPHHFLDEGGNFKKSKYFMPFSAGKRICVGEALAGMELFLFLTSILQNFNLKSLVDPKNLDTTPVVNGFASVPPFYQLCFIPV
In short: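 CYP2C9 deoxyluciferin hydroxylation, 37C, 60 min with NADPH regeneration; 10nM enzyme, 100uM Luciferin-H (KM). Glo detection reagent stopped reaction; luminescence normalized to sulphaphenazole (57uM) full inhibition.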

[11] = target: Dual specificity protein kinase CLK4 (Homo sapiens) (UniProt Q9HAZ1); experiment: qHTS Assay for Inhibitors of CDC-like Kinase 4 (Kinase-Glo Assay) (AID 1770); conditions: recombinant Clk4, Kinase-Glo ATP depletion luminescence; series mostly up to 66.7 µM; note: nearly all actives have a fitted effect of over 65% in size; note: potency is the fitted concentration of half-maximal effect
Dual specificity protein kinase CLK4 (Homo sapiens), sequence (Q9HAZ1 whole entry, looked up): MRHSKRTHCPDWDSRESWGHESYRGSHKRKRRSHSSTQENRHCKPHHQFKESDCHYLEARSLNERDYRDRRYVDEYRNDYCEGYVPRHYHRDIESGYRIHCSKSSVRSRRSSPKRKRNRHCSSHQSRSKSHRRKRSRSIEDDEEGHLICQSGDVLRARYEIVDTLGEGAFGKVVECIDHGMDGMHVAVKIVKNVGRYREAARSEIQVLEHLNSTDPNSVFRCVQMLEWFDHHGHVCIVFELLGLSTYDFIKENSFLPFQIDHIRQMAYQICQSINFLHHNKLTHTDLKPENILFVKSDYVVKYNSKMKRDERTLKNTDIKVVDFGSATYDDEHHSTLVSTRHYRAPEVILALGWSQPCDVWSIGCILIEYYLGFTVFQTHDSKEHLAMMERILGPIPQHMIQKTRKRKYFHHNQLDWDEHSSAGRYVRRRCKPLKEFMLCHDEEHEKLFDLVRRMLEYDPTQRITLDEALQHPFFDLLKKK
In short: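 Readout: Kinase-Glo luminescence from ATP left after a 4.5 h room-temperature reaction of 25 nM Clk4 with 100 uM RS peptide and 1 uM ATP (final). Buffer: 25 mM Tris pH 7.5, 10 mM MgCl2.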

[12] = target: Dual specificity protein kinase CLK4 (Homo sapiens) (UniProt Q9HAZ1); experiment: qHTS Assay for Inhibitors of CDC-like Kinase 4 (ADP-Glo Assay) (AID 1771); conditions: recombinant CLK4, ADP-Glo luminescence; series mostly up to 80 µM; note: nearly all actives have a fitted effect of over 70% in size; note: potency is the fitted concentration of half-maximal effect
In short: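 25 nM Clk4, 100 uM RS peptide, 1 uM ATP (final); 2 mM MgCl2, 0.5 mM EGTA, 2.5 mM DTT, 0.01% Triton X-100; 1 hr RT. ADP-Glo readout: ATP depletion 45 min, conversion/luciferase 30 min, luminescence.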

[13] = target: Dual specificity protein kinase CLK4 (Homo sapiens) (UniProt Q9HAZ1); experiment: qHTS Assay for Inhibitors of CDC-like Kinase 4 (ADP-FP Assay) (AID 1795); conditions: Transcreener ADP fluorescence polarization; series mostly up to 50 µM; note: nearly all actives have a fitted effect of over 60% in size; note: potency is the fitted concentration of half-maximal effect
In short: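 FP readout: Orange Transcreener ADP2 tracer (4 nM) plus ADP antibody, read after 30 min at room temperature. Kinase step: 6.25 nM Clk4, 100 uM RS peptide, 1 uM ATP, pH 7.5, 1 h.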

[14] = target: Ubiquitin carboxyl-terminal hydrolase 1 (Homo sapiens) (UniProt O94782); experiment: Inhibitors of USP1/UAF1: Pilot qHTS (AID 504865); conditions: purified USP1/UAF1, Ub-rhodamine cleavage fluorescence; series mostly up to 54.9 µM;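 note: rhodamine fluorescence freed from ubiquitin-rhodamine substrate followed over time; top concentration of the series differs between compounds; % is set by controls: 0 for no effect and ±100 for the full control effect; nearly all actives have a fitted effect of over 35% in size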
Ubiquitin carboxyl-terminal hydrolase 1 (Homo sapiens), sequence (O94782 whole entry, looked up): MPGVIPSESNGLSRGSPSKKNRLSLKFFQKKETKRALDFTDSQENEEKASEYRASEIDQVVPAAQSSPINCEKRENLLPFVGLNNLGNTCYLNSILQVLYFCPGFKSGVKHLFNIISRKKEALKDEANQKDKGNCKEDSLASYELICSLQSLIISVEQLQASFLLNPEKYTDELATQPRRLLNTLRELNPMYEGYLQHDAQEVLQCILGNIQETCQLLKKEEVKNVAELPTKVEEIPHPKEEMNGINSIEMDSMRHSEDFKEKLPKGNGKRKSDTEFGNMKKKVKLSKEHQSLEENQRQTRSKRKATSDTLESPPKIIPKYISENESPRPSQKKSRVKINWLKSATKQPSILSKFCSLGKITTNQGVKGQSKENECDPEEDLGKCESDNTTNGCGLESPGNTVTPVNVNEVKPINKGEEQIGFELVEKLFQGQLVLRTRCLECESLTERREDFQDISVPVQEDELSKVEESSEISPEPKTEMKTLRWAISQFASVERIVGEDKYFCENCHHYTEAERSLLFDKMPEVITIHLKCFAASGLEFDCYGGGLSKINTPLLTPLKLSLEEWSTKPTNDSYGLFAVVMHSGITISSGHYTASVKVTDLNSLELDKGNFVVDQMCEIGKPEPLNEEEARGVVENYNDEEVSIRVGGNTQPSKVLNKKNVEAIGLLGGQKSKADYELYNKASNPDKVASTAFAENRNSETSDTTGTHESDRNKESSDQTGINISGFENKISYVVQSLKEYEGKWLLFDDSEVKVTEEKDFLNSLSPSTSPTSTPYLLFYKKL
In short: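 1nM USP1/UAF1 + cpd, 15 min RT; start w/ Ub-Rho 150nM final; kinetic FL 480/540 nm, 6 reads q60 s. Buffer 50mM HEPES pH 7.8, 0.5mM EDTA, 1mM TCEP, 0.01% Tween-20, 0.1 mg/ml BSA.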

[15] = Primary qHTS for small molecule stabilizers of the endoplasmic reticulum resident proteome: Secreted ER Calcium Modulated Protein (SERCaMP) assay (AID 1508630); conditions: SH-SY5Y GLuc-SERCaMP (Gaussia luciferase released on ER calcium loss) secretion, thapsigargin, luminescence; series mostly up to 38.4 µM; note: % is set by controls: 0 for no effect and ±100 for the full control effect
In short: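 The SH-SY5Y reporter protocol was run at 3 concentrations up to 38.3 uM (primary) or 11 concentrations (follow-up): 16 h compound, 100 nM thapsigargin for 4 h, then extracellular luciferase luminescence.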

[16] = target: Cytochrome P450 3A4 (Homo sapiens) (UniProt P08684); experiment: qHTS Assay for Inhibitors and Substrates of Cytochrome P450 3A4 (AID 884); conditions: recombinant CYP3A4, Luciferin-PPXE luminescence; series mostly up to 57.1 µM; note: potency is the fitted concentration of half-maximal effect; nearly all actives have a fitted effect of over 50% in size
Cytochrome P450 3A4 (Homo sapiens), sequence (P08684 whole entry, looked up): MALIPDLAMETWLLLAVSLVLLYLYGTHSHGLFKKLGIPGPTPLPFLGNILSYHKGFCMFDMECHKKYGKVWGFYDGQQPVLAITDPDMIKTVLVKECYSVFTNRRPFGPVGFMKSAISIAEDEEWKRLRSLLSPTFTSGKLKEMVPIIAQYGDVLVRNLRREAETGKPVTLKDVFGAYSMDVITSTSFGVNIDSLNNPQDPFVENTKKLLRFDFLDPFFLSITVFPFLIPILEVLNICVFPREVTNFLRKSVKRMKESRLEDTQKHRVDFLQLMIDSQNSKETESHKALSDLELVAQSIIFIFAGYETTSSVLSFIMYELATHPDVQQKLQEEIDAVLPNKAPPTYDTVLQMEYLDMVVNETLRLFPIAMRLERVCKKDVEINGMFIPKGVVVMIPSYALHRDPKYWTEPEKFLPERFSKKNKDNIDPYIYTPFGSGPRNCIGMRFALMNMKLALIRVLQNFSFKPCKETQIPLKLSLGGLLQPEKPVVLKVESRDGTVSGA
In short: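 Luminescent readout of luciferin produced by CYP3A4 (20 nM) dealkylation of Luciferin-PPXE, 25 uM (its KM). NADPH-driven reaction ran 60 min at RT after 10 min compound preincubation; data scaled to 57 uM ketoconazole as 100% inhibition.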

[17] = target: Cytochrome P450 3A4 (Homo sapiens) (UniProt P08684); experiment: qHTS Assay for Activators of Cytochrome P450 3A4 (AID 885); conditions: recombinant CYP3A4, Luciferin-PPXE luminescence, 60 min; series mostly up to 57.1 µM; note: nearly all actives have a fitted effect of over 65% in size
In short: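 CYP3A4 activity: Luciferin-PPXE O-dealkylation, 25uM substrate, 200mM KPO4, RT throughout. Read-out is luciferase luminescence; higher values reflect activation.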

O=c1c(-c2ccccc2)nc2cnc(Oc3cccc(Cl)c3)nc2n1C1CC1
active: Potency [3] 1.58 µM | Potency [10] 0.251 µM
inactive: Potency [1] > 11.4 µM | activity change, negative = inhibition [2] -15.1% | activity change, negative = inhibition [4] 10.9% | activity, negative = inhibition [5] -5.81% | Potency [6] > 9.22 µM | Potency [7] > 46 µM | Potency [8] | Potency [9] | Potency [11] | Potency [12] | Potency [13] | Potency [14] | outcome [15]

COc1ccccc1-c1cc(-n2ccnc2)ncn1
inactive: Potency [1] > 11.4 µM | activity change, negative = inhibition [2] 8.26% | activity change, negative = inhibition [4] 7.77% | activity, negative = inhibition [5] 10.2% | Potency [6] > 46 µM | Potency [7] > 46 µM | Potency [8] | Potency [9] | Potency [17] | Potency [14] | outcome [15]
active: Potency [3] 0.316 µM | Potency [16] 0.316 µM | Potency [11] 6.31 µM | Potency [12] 6.31 µM | Potency [13] 8.91 µM

CN(C)C(=O)c1ccc(-c2cncnc2NCc2ccccc2)cc1
active: Potency [3] 20 µM | Potency [16] 2.51 µM
inactive: Potency [1] > 11.4 µM | activity change, negative = inhibition [2] 8.88% | activity change, negative = inhibition [4] -3.31% | activity, negative = inhibition [5] 9.3% | Potency [6] > 46 µM | Potency [7] > 46 µM | Potency [8] | Potency [9] | Potency [17] | Potency [11] | Potency [12] | Potency [13] | Potency [14] | outcome [15]

COc1ccc(CNc2ccnc(-c3ccc(C(=O)N(C)C)cc3)n2)c(OC)c1
inactive: Potency [1] > 11.4 µM | activity change, negative = inhibition [2] -20% | activity change, negative = inhibition [4] -8.82% | activity, negative = inhibition [5] -4.52% | Potency [6] > 46 µM | Potency [7] > 46 µM | Potency [8] | Potency [9] | Potency [17] | Potency [11] | Potency [12] | Potency [13] | Potency [14] | outcome [15]
active: Potency [3] 12.6 µM | Potency [16] 3.98 µM

COc1ncc2nc(-c3ccc(F)cc3)c(=O)n(CCc3ccccc3)c2n1
inactive: Potency [1] > 11.4 µM | activity change, negative = inhibition [2] -6.05% | activity change, negative = inhibition [4] -8.98% | activity, negative = inhibition [5] -5.82% | Potency [6] > 9.22 µM | Potency [7] > 46 µM | Potency [8] | Potency [9] | Potency [11] | Potency [12] | Potency [13] | Potency [14] | outcome [15]
active: Potency [3] 0.398 µM

Cn1cc(-c2nc3cnc(Oc4ccccc4)nc3n(Cc3cccs3)c2=O)c2ccccc21
inactive: Potency [1] > 11.4 µM | activity change, negative = inhibition [2] 7.68% | activity change, negative = inhibition [4] 23.5% | activity, negative = inhibition [5] 11% | Potency [6] > 9.22 µM | Potency [7] > 46 µM | Potency [8] | Potency [9] | Potency [11] | Potency [12] | Potency [13] | Potency [14] | outcome [15]
active: Potency [3] 3.16 µM
